# Reference: paper PMC5349851, “Combinatorial bZIP dimers display complex DNA-binding specificity landscapes”
# Columns and labels:
# Assay in all cases: SELEX-seq (CSI, HT-SELEX, round 3); SELEX-seq: 1x PBS (10 mM phosphate, 137 mM NaCl, 2.7 mM KCl) pH 7.6, 2.5 mM DTT, 50 ng/ul poly dI-dC, 0.1% BSA, 50 nM biotinylated bZIP (1:3 with partner for heterodimers), 100 nM library, room temperature, 1 h, 3 rounds; high values mean tight binding
# Conditions in all cases: protein: recombinant;recombinant; copies: 1;1; dsDNA, one strand shown
# BATF2;ATF4 = BATF2;ATF4 (Homo sapiens;Homo sapiens, UniProt Q8N1L9;P18848 8-85;269-346, |)
# BATF3;NFIL3 = target: T1, BATF3;NFIL3 (Homo sapiens;Homo sapiens, UniProt Q9NR55;Q16649 26-99;64-134, |)
# T1 sequence 1: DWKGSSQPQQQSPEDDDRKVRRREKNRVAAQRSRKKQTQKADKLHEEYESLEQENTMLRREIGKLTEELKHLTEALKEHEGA
# T1 sequence 2: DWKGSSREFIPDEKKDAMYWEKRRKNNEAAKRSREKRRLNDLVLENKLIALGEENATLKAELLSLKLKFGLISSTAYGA
# CEBPE;CEBPE = target: T2, CEBPE;CEBPE (Homo sapiens;Homo sapiens, UniProt Q15744;Q15744 195-267;195-267, |)
# T2 sequence 1: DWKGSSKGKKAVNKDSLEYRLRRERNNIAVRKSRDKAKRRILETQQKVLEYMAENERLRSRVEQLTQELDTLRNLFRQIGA
# T2 sequence 2: T2 sequence 1
# JUNB;CEBPE = target: T3, JUNB;CEBPE (Homo sapiens;Homo sapiens, UniProt P17275;Q15744 259-332;195-267, |)
# T3 sequence 1: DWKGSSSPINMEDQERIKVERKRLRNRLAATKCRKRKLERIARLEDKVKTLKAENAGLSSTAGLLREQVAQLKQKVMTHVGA
# T3 sequence 2: T2 sequence 1
# JUNB;BATF = target: T4, JUNB;BATF (Homo sapiens;Homo sapiens, UniProt P17275;Q16520 259-332;17-90, |)
# T4 sequence 1: T3 sequence 1
# T4 sequence 2: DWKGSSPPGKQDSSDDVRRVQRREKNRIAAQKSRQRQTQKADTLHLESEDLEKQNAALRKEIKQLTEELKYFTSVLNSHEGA
# JUNB;FOSL1 = target: T5, JUNB;FOSL1 (Homo sapiens;Homo sapiens, UniProt P17275;P15407 259-332;96-169, |)
# T5 sequence 1: T3 sequence 1
# T5 sequence 2: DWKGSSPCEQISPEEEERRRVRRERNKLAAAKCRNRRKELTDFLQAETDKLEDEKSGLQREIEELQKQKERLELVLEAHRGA
# JUNB;FOS = JUNB;FOS (Homo sapiens;Homo sapiens, UniProt P17275;P01100 259-332;128-201, |)
# JUNB;NFE2 = target: T6, JUNB;NFE2 (Homo sapiens;Homo sapiens, UniProt P17275;Q16621 259-332;221-337, |)
# T6 sequence 1: T3 sequence 1
# T6 sequence 2: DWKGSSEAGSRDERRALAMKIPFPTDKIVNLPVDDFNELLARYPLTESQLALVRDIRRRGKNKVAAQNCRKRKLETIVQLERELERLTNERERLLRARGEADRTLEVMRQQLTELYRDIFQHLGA
# JUNB;NFE2L1 = JUNB;NFE2L1 (Homo sapiens;Homo sapiens, UniProt P17275;Q14494 259-332;609-725, |)
# JUNB;HLF = target: T7, JUNB;HLF (Homo sapiens;Homo sapiens, UniProt P17275;Q16534 259-332;216-293, |)
# T7 sequence 1: T3 sequence 1
# T7 sequence 2: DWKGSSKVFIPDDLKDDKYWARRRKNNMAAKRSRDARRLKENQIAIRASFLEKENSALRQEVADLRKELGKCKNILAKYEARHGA
# JUNB;BATF2 = target: T8, JUNB;BATF2 (Homo sapiens;Homo sapiens, UniProt P17275;Q8N1L9 259-332;8-85, |)
# T8 sequence 1: T3 sequence 1
# T8 sequence 2: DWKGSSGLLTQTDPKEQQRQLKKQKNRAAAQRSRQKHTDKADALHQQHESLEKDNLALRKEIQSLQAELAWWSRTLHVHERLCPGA
# JUNB;CREBZF = target: T9, JUNB;CREBZF (Homo sapiens;Homo sapiens, UniProt P17275;Q9NS37 259-332;195-272, |)
# T9 sequence 1: T3 sequence 1
# T9 sequence 2: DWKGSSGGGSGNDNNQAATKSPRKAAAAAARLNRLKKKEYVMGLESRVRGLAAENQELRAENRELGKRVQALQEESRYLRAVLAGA
# BATF;HLF = target: T10, BATF;HLF (Homo sapiens;Homo sapiens, UniProt Q16520;Q16534 17-90;216-293, |)
# T10 sequence 1: T4 sequence 2
# T10 sequence 2: T7 sequence 2
# BATF;NFIL3 = target: T11, BATF;NFIL3 (Homo sapiens;Homo sapiens, UniProt Q16520;Q16649 17-90;64-134, |)
# T11 sequence 1: T4 sequence 2
# T11 sequence 2: T1 sequence 2
# FOSL1;CEBPE = target: T12, FOSL1;CEBPE (Homo sapiens;Homo sapiens, UniProt P15407;Q15744 96-169;195-267, |)
# T12 sequence 1: T5 sequence 2
# T12 sequence 2: T2 sequence 1
# FOSL1;FOSL1 = target: T13, FOSL1;FOSL1 (Homo sapiens;Homo sapiens, UniProt P15407;P15407 96-169;96-169, |)
# T13 sequence 1: T5 sequence 2
# T13 sequence 2: T5 sequence 2
# FOSL1;NFE2 = target: T14, FOSL1;NFE2 (Homo sapiens;Homo sapiens, UniProt P15407;Q16621 96-169;221-337, |)
# T14 sequence 1: T5 sequence 2
# T14 sequence 2: T6 sequence 2
# FOS;BATF = FOS;BATF (Homo sapiens;Homo sapiens, UniProt P01100;Q16520 128-201;17-90, |)
# FOS;FOSL1 = FOS;FOSL1 (Homo sapiens;Homo sapiens, UniProt P01100;P15407 128-201;96-169, |)
# FOS;NFE2 = FOS;NFE2 (Homo sapiens;Homo sapiens, UniProt P01100;Q16621 128-201;221-337, |)
Sequence,binding signal (BATF2;ATF4),binding signal (BATF3;NFIL3),binding signal (CEBPE;CEBPE),binding signal (JUNB;CEBPE),binding signal (JUNB;BATF),binding signal (JUNB;FOSL1),binding signal (JUNB;FOS),binding signal (JUNB;NFE2),binding signal (JUNB;NFE2L1),binding signal (JUNB;HLF),binding signal (JUNB;BATF2),binding signal (JUNB;CREBZF),binding signal (BATF;HLF),binding signal (BATF;NFIL3),binding signal (FOSL1;CEBPE),binding signal (FOSL1;FOSL1),binding signal (FOSL1;NFE2),binding signal (FOS;BATF),binding signal (FOS;FOSL1),binding signal (FOS;NFE2)
ATGACGTAAT,0.119 relative CSI intensity (max = 1),0.178 relative CSI intensity (max = 1),0.0888 relative CSI intensity (max = 1),0.0862 relative CSI intensity (max = 1),0.0325 relative CSI intensity (max = 1),0.017 relative CSI intensity (max = 1),0.00946 relative CSI intensity (max = 1),0.12 relative CSI intensity (max = 1),0.116 relative CSI intensity (max = 1),0.537 relative CSI intensity (max = 1),0.0936 relative CSI intensity (max = 1),0.0382 relative CSI intensity (max = 1),0.71 relative CSI intensity (max = 1),0.786 relative CSI intensity (max = 1),0.00904 relative CSI intensity (max = 1),0.0331 relative CSI intensity (max = 1),0.129 relative CSI intensity (max = 1),0.0179 relative CSI intensity (max = 1),0.0348 relative CSI intensity (max = 1),0.0286 relative CSI intensity (max = 1)
ATGATGCAAT,0.0322 relative CSI intensity (max = 1),0.0307 relative CSI intensity (max = 1),0.139 relative CSI intensity (max = 1),0.314 relative CSI intensity (max = 1),,,,0.116 relative CSI intensity (max = 1),0.0453 relative CSI intensity (max = 1),,0.00121 relative CSI intensity (max = 1),0.00786 relative CSI intensity (max = 1),0.179 relative CSI intensity (max = 1),0.0609 relative CSI intensity (max = 1),0.0136 relative CSI intensity (max = 1),0.00963 relative CSI intensity (max = 1),0.12 relative CSI intensity (max = 1),,,0.0393 relative CSI intensity (max = 1)
ATGACGTCAT,0.216 relative CSI intensity (max = 1),0.218 relative CSI intensity (max = 1),0.0521 relative CSI intensity (max = 1),0.104 relative CSI intensity (max = 1),0.784 relative CSI intensity (max = 1),0.3 relative CSI intensity (max = 1),0.188 relative CSI intensity (max = 1),1 relative CSI intensity (max = 1),1 relative CSI intensity (max = 1),1 relative CSI intensity (max = 1),1 relative CSI intensity (max = 1),1 relative CSI intensity (max = 1),0.814 relative CSI intensity (max = 1),1 relative CSI intensity (max = 1),0.0518 relative CSI intensity (max = 1),1 relative CSI intensity (max = 1),0.466 relative CSI intensity (max = 1),1 relative CSI intensity (max = 1),0.96 relative CSI intensity (max = 1),0.106 relative CSI intensity (max = 1)
CCTGACGTCA,0.0186 relative CSI intensity (max = 1),0.00724 relative CSI intensity (max = 1),0.00701 relative CSI intensity (max = 1),0.00962 relative CSI intensity (max = 1),0.0101 relative CSI intensity (max = 1),0.00464 relative CSI intensity (max = 1),0.00331 relative CSI intensity (max = 1),0.0277 relative CSI intensity (max = 1),0.0112 relative CSI intensity (max = 1),0.00417 relative CSI intensity (max = 1),0.0149 relative CSI intensity (max = 1),,0.0974 relative CSI intensity (max = 1),,0.00153 relative CSI intensity (max = 1),0.0039 relative CSI intensity (max = 1),0.0335 relative CSI intensity (max = 1),0.0057 relative CSI intensity (max = 1),,0.00384 relative CSI intensity (max = 1)
ATGACGGAAT,,0.0076 relative CSI intensity (max = 1),0.00629 relative CSI intensity (max = 1),0.00513 relative CSI intensity (max = 1),0.002 relative CSI intensity (max = 1),,,0.0241 relative CSI intensity (max = 1),0.0118 relative CSI intensity (max = 1),0.00331 relative CSI intensity (max = 1),,0.00176 relative CSI intensity (max = 1),,,,,0.0575 relative CSI intensity (max = 1),,0.0281 relative CSI intensity (max = 1),0.00162 relative CSI intensity (max = 1)
ATGACGCAAT,0.0339 relative CSI intensity (max = 1),0.0474 relative CSI intensity (max = 1),0.259 relative CSI intensity (max = 1),0.333 relative CSI intensity (max = 1),0.00832 relative CSI intensity (max = 1),0.00312 relative CSI intensity (max = 1),0.00347 relative CSI intensity (max = 1),0.344 relative CSI intensity (max = 1),0.169 relative CSI intensity (max = 1),0.176 relative CSI intensity (max = 1),0.00872 relative CSI intensity (max = 1),0.0122 relative CSI intensity (max = 1),0.105 relative CSI intensity (max = 1),0.155 relative CSI intensity (max = 1),0.0294 relative CSI intensity (max = 1),0.0097 relative CSI intensity (max = 1),0.18 relative CSI intensity (max = 1),0.00539 relative CSI intensity (max = 1),0.0408 relative CSI intensity (max = 1),0.0862 relative CSI intensity (max = 1)
